# Experimental data from publication PMC7862700, “An all-to-all approach to the identification of sequence-specific readers for epigenetic DNA modifications on cytosine”.
# What was measured:
# Assay in all cases: DAPPL (digital affinity profiling via proximity ligation, sequencing); 10 mM Tris-HCl pH 7.5, 50 mM NaCl, 1 mM DTT, 4% glycerol, room temperature, 30 min; GST-TFs on glutathione beads, 16-mer random dsDNA library, 0.1% formaldehyde crosslink after washing; high values mean tight binding
# FLI1 = molecular target: T1, FLI1 (Homo sapiens, UniProt Q01543 1-452); conditions: protein: recombinant; tags: N-terminal GST; dsDNA, one strand shown
# T1 sequence: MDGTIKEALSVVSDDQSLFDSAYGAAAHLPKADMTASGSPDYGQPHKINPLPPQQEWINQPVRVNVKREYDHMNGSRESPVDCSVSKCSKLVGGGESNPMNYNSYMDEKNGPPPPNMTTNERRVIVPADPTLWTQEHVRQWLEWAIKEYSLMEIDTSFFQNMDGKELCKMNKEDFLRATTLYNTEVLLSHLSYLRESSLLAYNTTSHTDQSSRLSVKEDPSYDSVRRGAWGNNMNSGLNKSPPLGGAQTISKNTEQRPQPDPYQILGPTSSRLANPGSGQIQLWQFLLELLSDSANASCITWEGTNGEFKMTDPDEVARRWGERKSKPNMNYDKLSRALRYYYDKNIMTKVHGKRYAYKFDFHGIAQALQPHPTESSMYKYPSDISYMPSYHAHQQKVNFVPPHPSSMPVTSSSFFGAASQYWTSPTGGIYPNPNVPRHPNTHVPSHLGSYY
# Method in brief: (§1)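 Yeast served to express human transcription factors as GST fusions, which were then captured on glutathione beads and labelled with DNA barcodes. Pooled with a tag-only sample, they were incubated with 200 nmole of a 16-mer random double-stranded DNA library for 30 min at room temperature in Tris/NaCl/DTT/glycerol buffer, washed, crosslinked with 0.1% formaldehyde, ligated by proximity, amplified by PCR and sequenced. Dividing each hexamer's read frequency for a factor by its frequency for the tag-only sample gives the binding signal.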
# GABPA = molecular target: T2, GABPA (Homo sapiens, UniProt Q06546 1-454); conditions: protein: recombinant; tags: N-terminal GST; dsDNA, one strand shown
# T2 sequence: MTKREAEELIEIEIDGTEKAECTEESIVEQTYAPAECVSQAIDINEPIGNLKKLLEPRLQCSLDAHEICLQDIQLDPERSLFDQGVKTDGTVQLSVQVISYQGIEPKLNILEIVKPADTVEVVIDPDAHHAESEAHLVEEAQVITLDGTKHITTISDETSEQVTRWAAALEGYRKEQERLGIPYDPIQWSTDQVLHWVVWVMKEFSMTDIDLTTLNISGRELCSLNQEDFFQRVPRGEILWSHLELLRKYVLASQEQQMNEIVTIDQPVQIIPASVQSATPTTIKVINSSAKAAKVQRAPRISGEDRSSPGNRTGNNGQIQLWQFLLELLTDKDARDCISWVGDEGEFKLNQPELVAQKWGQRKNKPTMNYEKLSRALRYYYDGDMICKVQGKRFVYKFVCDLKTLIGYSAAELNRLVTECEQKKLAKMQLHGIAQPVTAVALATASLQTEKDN
# Method in brief: as §1
# ERG = molecular target: T3, ERG (Homo sapiens, UniProt P11308 1-479); conditions: protein: recombinant; tags: N-terminal GST; dsDNA, one strand shown
# T3 sequence: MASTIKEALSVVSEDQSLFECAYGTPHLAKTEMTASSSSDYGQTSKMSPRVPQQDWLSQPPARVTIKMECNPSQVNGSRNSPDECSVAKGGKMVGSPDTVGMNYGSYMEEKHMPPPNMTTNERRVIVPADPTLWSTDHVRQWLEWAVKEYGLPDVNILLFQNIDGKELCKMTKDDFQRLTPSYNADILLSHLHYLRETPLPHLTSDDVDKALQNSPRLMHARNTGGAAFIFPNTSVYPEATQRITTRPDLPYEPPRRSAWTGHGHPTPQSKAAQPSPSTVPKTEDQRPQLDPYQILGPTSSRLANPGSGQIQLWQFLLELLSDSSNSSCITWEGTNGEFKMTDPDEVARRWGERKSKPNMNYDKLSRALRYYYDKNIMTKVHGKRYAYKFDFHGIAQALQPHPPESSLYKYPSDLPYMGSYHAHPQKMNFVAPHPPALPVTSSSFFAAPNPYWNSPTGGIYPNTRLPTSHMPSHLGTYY
# Method in brief: as §1
# ELF1 = ELF1 (Homo sapiens, UniProt P32519 1-619); conditions: protein: recombinant; tags: N-terminal GST; dsDNA, one strand shown
# Method in brief: as §1
# EHF = molecular target: T4, EHF (Homo sapiens, UniProt Q9NZC4 1-300); conditions: protein: recombinant; tags: N-terminal GST; dsDNA, one strand shown
# T4 sequence: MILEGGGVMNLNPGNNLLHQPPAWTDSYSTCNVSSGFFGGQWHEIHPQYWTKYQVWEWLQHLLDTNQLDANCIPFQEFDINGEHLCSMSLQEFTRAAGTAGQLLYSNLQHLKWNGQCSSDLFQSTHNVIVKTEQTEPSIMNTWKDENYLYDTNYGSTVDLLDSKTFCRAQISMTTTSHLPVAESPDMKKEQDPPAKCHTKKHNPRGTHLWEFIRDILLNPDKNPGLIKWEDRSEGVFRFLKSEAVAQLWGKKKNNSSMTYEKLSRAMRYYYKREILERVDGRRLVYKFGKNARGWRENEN
# Method in brief: as §1
# SPI1 = SPI1 (Homo sapiens, UniProt P17947 1-270); conditions: protein: recombinant; tags: N-terminal GST; dsDNA, one strand shown
# Method in brief: as §1
# SPIB = SPIB (Homo sapiens, UniProt Q01892 1-262); conditions: protein: recombinant; tags: N-terminal GST; dsDNA, one strand shown
# Method in brief: as §1
# FEV = molecular target: T5, FEV (Homo sapiens, UniProt Q99581 1-238); conditions: protein: recombinant; tags: N-terminal GST; dsDNA, one strand shown
# T5 sequence: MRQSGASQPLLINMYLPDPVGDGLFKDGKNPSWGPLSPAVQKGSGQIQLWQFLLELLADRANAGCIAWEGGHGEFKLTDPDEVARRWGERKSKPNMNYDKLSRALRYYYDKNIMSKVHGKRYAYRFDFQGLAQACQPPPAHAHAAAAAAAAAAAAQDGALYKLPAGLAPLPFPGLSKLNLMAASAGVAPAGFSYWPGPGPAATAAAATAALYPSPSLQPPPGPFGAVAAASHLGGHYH
# Method in brief: as §1
# ETV5 = ETV5 (Homo sapiens, UniProt P41161 1-510); conditions: protein: recombinant; tags: N-terminal GST; dsDNA, one strand shown
# Method in brief: as §1
# HSF1 = HSF1 (Homo sapiens, UniProt Q00613 1-529); conditions: protein: recombinant; tags: N-terminal GST; chain copies: 3; dsDNA, one strand shown
# Method in brief: as §1
# SPIC = molecular target: T6, SPIC (Homo sapiens, UniProt Q8N5J4 1-248); conditions: protein: recombinant; tags: N-terminal GST; dsDNA, one strand shown
# T6 sequence: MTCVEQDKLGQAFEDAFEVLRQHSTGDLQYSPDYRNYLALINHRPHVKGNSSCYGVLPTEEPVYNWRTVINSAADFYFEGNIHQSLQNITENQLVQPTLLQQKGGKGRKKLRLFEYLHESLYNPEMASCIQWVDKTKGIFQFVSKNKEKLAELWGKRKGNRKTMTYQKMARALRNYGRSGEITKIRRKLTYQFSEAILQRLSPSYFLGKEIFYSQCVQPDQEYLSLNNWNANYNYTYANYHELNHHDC
# Method in brief: as §1
# ELF4 = ELF4 (Homo sapiens, UniProt Q99607 1-663); conditions: protein: recombinant; tags: N-terminal GST; dsDNA, one strand shown
# Method in brief: as §1
# ELK4 = molecular target: T7, ELK4 (Homo sapiens, UniProt P28324-2 1-405); conditions: protein: recombinant; tags: N-terminal GST; dsDNA, one strand shown
# T7 sequence: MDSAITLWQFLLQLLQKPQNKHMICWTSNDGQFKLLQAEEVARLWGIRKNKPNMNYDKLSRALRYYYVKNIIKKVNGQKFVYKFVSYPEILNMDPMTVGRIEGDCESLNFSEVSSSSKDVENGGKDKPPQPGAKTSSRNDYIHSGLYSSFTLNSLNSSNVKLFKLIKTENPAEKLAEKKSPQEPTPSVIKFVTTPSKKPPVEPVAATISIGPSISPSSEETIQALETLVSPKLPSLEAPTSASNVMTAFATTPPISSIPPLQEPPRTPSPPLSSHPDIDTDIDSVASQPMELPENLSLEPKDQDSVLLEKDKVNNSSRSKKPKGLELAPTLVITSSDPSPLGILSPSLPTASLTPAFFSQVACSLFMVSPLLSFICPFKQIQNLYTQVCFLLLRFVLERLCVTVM
# Method in brief: as §1
# ETV2 = molecular target: T8, ETV2 (Homo sapiens, UniProt O00321 1-342); conditions: protein: recombinant; tags: N-terminal GST; dsDNA, one strand shown
# T8 sequence: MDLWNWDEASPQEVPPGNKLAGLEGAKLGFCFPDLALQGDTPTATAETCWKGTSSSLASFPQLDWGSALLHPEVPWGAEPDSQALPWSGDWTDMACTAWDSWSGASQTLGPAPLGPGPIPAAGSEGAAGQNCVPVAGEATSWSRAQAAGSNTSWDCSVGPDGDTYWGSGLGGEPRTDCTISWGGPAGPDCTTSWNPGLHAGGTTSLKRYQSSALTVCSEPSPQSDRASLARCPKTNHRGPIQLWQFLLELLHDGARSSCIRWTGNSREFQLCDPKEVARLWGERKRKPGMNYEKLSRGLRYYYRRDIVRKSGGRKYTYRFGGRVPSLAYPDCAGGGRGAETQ
# Method in brief: as §1
# ELF3 = molecular target: T9, ELF3 (Homo sapiens, UniProt P78545 1-371); conditions: protein: recombinant; tags: N-terminal GST; dsDNA, one strand shown
# T9 sequence: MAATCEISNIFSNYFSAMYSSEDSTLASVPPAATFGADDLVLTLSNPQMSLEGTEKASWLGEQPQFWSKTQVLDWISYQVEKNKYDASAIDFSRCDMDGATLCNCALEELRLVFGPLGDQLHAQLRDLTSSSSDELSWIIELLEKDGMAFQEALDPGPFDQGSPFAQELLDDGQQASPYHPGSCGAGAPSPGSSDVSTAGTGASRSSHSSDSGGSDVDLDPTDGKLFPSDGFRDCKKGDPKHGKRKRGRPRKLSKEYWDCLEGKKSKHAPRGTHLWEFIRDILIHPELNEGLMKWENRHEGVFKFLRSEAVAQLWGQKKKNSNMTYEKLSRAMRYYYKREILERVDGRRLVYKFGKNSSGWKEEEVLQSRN
# Method in brief: as §1
# CRX = CRX (Homo sapiens, UniProt O43186 1-299); conditions: protein: recombinant; tags: N-terminal GST; dsDNA, one strand shown
# Method in brief: as §1
# ETV1 = ETV1 (Homo sapiens, UniProt P50549 1-477); conditions: protein: recombinant; tags: N-terminal GST; dsDNA, one strand shown
# Method in brief: as §1
# Chain of CRX (O43186 whole entry): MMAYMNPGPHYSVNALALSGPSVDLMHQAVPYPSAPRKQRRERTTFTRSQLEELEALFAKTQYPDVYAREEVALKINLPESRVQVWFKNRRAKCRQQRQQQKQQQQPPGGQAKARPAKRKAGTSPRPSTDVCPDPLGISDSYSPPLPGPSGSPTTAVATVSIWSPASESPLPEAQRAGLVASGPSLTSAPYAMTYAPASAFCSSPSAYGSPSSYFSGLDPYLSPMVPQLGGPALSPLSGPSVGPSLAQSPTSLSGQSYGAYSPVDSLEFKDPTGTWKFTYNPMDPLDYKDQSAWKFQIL
# Chain of ELF1 (P32519 whole entry): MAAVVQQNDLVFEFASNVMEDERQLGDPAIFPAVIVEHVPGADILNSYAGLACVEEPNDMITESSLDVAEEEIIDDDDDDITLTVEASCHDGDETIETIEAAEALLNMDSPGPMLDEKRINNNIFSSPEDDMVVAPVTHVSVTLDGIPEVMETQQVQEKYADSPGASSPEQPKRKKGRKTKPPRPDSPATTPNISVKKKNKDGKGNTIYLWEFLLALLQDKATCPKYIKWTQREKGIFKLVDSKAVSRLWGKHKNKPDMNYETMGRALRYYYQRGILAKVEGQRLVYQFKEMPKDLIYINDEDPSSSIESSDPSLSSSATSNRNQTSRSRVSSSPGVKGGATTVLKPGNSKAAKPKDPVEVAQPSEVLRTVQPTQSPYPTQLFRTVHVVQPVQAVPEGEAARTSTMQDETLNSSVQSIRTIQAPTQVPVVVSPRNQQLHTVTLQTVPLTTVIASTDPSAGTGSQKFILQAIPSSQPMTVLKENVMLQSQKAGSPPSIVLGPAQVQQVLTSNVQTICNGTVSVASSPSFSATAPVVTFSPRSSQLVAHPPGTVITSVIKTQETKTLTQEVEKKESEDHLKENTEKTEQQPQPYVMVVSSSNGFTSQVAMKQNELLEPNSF
# Chain of ELF4 (Q99607 whole entry): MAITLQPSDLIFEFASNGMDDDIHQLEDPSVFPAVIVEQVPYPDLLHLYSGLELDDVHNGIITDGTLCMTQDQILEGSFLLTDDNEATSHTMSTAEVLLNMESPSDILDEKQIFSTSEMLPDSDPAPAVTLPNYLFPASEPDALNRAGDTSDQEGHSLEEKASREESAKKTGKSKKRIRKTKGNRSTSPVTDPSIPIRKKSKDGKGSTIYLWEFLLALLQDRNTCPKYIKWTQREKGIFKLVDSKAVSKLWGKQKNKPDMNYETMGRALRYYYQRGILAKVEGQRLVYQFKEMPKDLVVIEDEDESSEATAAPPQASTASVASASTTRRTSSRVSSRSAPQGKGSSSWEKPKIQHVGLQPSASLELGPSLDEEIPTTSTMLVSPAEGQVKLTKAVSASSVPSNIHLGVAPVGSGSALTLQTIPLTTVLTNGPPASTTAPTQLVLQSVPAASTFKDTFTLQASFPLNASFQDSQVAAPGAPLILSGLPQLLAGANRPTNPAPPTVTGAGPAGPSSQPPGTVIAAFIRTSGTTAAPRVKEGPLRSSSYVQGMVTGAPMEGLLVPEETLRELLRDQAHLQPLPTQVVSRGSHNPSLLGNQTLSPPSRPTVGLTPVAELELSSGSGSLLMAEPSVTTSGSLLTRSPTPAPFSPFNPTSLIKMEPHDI
# Chain of HSF1 (Q00613 whole entry): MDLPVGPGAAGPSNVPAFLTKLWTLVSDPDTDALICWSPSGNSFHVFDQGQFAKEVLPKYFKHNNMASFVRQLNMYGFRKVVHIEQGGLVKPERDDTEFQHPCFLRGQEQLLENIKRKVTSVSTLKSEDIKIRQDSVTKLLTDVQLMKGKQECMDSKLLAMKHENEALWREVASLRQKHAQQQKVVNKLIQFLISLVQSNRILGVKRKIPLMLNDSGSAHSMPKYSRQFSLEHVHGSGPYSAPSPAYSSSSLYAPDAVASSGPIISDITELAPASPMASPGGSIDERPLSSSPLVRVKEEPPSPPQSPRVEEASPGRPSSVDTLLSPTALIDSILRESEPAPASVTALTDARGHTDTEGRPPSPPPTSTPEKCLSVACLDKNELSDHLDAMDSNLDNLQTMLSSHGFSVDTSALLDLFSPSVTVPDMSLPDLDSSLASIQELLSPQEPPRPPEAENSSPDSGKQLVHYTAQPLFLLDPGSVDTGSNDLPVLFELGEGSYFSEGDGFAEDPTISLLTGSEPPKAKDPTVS
# Chain of ETV5 (P41161 whole entry): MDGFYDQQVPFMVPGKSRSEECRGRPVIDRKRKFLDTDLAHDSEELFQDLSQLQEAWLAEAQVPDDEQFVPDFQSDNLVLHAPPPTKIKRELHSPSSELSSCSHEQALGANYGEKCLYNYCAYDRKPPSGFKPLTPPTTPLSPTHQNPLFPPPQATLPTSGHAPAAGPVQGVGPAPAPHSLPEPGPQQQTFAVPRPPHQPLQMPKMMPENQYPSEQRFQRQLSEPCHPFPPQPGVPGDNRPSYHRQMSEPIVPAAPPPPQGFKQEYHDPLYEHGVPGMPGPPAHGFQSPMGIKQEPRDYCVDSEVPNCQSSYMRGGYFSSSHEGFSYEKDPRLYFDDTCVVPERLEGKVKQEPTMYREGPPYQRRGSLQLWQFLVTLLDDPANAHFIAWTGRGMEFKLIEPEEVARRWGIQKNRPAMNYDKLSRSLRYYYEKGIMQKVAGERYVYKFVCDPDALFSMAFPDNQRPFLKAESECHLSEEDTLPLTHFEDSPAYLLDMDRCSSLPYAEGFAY
# Chain of ETV1 (P50549 whole entry): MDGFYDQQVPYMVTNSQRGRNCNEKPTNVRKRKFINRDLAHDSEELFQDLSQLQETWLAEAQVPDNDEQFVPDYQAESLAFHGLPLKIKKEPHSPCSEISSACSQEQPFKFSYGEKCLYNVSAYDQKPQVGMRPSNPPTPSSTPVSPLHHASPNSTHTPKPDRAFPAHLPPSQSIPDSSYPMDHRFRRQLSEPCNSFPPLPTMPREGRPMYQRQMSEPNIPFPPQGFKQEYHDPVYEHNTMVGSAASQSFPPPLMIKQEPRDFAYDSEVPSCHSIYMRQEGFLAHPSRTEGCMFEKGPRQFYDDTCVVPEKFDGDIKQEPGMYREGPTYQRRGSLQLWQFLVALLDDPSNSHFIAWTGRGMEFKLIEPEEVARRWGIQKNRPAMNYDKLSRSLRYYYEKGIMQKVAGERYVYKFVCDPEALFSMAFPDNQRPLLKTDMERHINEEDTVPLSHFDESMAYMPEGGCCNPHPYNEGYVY
# Chain of SPIB (Q01892 whole entry): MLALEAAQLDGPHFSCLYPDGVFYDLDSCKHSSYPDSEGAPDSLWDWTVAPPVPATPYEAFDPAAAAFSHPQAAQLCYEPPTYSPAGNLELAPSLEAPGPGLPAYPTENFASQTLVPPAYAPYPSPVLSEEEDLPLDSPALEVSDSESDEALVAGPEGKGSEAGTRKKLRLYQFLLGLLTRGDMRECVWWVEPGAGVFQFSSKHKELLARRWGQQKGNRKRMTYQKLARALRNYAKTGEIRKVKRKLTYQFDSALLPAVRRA
sequence,measurement,setting,value
GTGGCT,binding signal,FLI1,"1.23 fold enrichment (6-mer frequency, TF over GST control)"
same,binding signal,GABPA,"1.27 fold enrichment (6-mer frequency, TF over GST control)"
same,binding signal,ERG,"1.19 fold enrichment (6-mer frequency, TF over GST control)"
same,binding signal,ELF1,"1.11 fold enrichment (6-mer frequency, TF over GST control)"
same,binding signal,EHF,"1.22 fold enrichment (6-mer frequency, TF over GST control)"
same,binding signal,SPI1,"1.3 fold enrichment (6-mer frequency, TF over GST control)"
same,binding signal,SPIB,"1.18 fold enrichment (6-mer frequency, TF over GST control)"
same,binding signal,FEV,"1.19 fold enrichment (6-mer frequency, TF over GST control)"
same,binding signal,ETV5,"1.13 fold enrichment (6-mer frequency, TF over GST control)"
same,binding signal,HSF1,"1.05 fold enrichment (6-mer frequency, TF over GST control)"
same,binding signal,SPIC,"1.23 fold enrichment (6-mer frequency, TF over GST control)"
same,binding signal,ELF4,"1.1 fold enrichment (6-mer frequency, TF over GST control)"
same,binding signal,ELK4,"1.31 fold enrichment (6-mer frequency, TF over GST control)"
same,binding signal,ETV2,"1.17 fold enrichment (6-mer frequency, TF over GST control)"
same,binding signal,ELF3,"1.26 fold enrichment (6-mer frequency, TF over GST control)"
same,binding signal,CRX,"1.18 fold enrichment (6-mer frequency, TF over GST control)"
same,binding signal,ETV1,"1.19 fold enrichment (6-mer frequency, TF over GST control)"
